Vif-A3G inh: qHTS for Inhibitors of Vif-A3G Interactions: qHTS | HeLa A3G-eYFP + Vif (tagged APOBEC3G with the HIV-1 protein that degrades it), YFP fluorescence, overnight | Potency, µM (titrated, usually from 46.1 µM), without a hit: at the top dose activity, negative = active, most hits filed as inhibitors | actives 0.076% (n = 410,000) | AID 602310, 2012; note: potency is the fitted concentration of half-maximal effect; % is set by controls: 0 for no effect and ±100 for the full control effect; nearly all actives have a fitted effect of over 60% in size
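Read-out is eYFP fluorescence (Ex 488/Em 500-530) from Vif-expressing HeLa A3G-eYFP cells; more signal means A3G escaped Vif-mediated degradation. Cells plated overnight, compound pinned in, incubated overnight at 37 deg C.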
PINK1 modulator: A Quantitative High throughput Screen to Identify Chemical Modulators of PINK1 Expression | PINK1 immunofluorescence, high-content cytometry, 24 h | Potency, µM (series often up to 76.6 µM), for the others: top-dose activation (PINK1 increase), hits mostly activators | actives 0.2% (n = 410,000) | AID 624263, 2012; active = well fitted activation curve with a large enough effect; inconclusive = small, poorly fitted or top-dose-only effect; cell line not stated here; note: potency is the fitted concentration of half-maximal effect; % of control where 0% means no effect; nearly all actives have a fitted effect of over 65% in size
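Decision-based qHTS: stable cells, 24 h exposure to five compound concentrations, CCCP as control. Fixed cells stained for PINK1 plus nuclear, mitochondrial and cell markers, cytometer read.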
TRPML1 agonist: qHTS for Agonists of the Human Mucolipin Transient Receptor Potential 1 (TRPML1) | Mucolipin-1 (Homo sapiens), Q9GZU1 | TRPML1-expressing cells, Ca2+ dye fluorescence, FDSS | activation, % (no concentration beside the values) | actives 0.12% (n = 410,000) | AID 624414, 2012; in the data active = activation above about 50%; inconclusive = mostly about 30% to 49%; note: 0% is about no effect
Target sequence (Q9GZU1 whole entry, looked up): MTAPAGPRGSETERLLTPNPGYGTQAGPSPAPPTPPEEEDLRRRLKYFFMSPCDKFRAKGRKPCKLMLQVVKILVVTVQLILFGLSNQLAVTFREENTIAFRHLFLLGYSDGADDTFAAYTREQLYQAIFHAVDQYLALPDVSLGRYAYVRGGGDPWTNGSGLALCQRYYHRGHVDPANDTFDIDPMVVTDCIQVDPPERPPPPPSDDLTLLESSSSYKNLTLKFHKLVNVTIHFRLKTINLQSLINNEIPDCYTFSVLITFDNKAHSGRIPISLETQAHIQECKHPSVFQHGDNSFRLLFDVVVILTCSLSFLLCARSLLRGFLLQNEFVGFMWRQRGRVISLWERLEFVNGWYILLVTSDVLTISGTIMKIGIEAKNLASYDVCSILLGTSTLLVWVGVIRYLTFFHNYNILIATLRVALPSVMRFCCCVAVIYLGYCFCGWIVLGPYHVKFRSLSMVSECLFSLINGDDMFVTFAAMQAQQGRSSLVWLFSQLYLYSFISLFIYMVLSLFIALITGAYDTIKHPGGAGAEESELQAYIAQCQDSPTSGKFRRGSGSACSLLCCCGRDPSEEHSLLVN
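Tetracycline-induced TRPML1-DL cells are seeded and incubated overnight before loading with a no-wash Ca2+ dye and quencher. Agonist activity is taken from the 110 s fluorescence read following compound pin-transfer on an FDSS, before EC80 54-4 challenge.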
Vif-A3F inh: qHTS for Inhibitors of Vif-A3F Interactions: qHTS. actives 0.2% (n = 390,000). AID 602313, 2012. Potency, µM (doses to about 46.1 µM), for inactives: at the top dose activity, negative = active. HeLa A3F-eYFP + Vif (tagged APOBEC3F with the HIV-1 protein that degrades it), YFP fluorescence increase; note: potency is the fitted concentration of half-maximal effect; % of control where 0% means no effect; nearly all actives have a fitted effect of over 65% in size
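HeLa cells stably expressing A3F-eYFP plus Vif, plated and incubated overnight at 37 deg C, then exposed to compounds overnight at 37 deg C. Blocked degradation read as raised yellow fluorescence (Ex 488/Em 500-530).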
TRPML1 blocker: qHTS for Inhibitors of the Human Mucolipin Transient Receptor Potential 1 (TRPML1) | TRPML1-inducible cells, Ca2+ dye fluorescence, FDSS; hits give low values; inhibition of EC80 agonist-evoked calcium signal | activity change, negative = inhibition, % (test concentration not listed) | actives 0.02% (n = 390,000) | AID 624415, 2012; in the data active = activity change below about -50%; inconclusive = between about -30% and that limit;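 note: stimulus is agonist 54-4 at its EC80 concentration; % is set by controls: 0 for no effect and ±100 for the full control effect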
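Calcium fluorescence in TRPML1-DL cells induced overnight with Tet: a 110 s read after compound pin addition, then a 110 s antagonist read after challenge with 54-4 at 4 uM final (EC80).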
* marks the source's active call; other numbers are inactive results; ? = inconclusive; nt = no result shown; ! = a repeat was not active; [ ] = remark or other dose. Sampled rows, rich in hits. Any-hit rate of the full collection: about 0.52%. Unless noted, calls come from the whole dose curve; as a rule, active = well fitted curve in the direction sought with a large enough effect; inconclusive = small, poorly fitted or top-dose-only effect, or another doubt; inactive = no such curve, though single readings can be large; an effect the other way counts as inactive or inconclusive.

SMILES	Vif-A3G inh	PINK1 modulator	TRPML1 agonist	Vif-A3F inh	TRPML1 blocker
CC1(C)CC(=Cc2ccccc2[N+](=O)[O-])C(=O)c2ccccc21	1.1%	8.8%	-0.2	-12.1%	4.5
CN(C)c1ccc(/C=C/c2ccc3ccccc3[n+]2C)cc1	-7.9%	?	-0.5	0.8%	5.6
Cc1ccccc1NC(=O)c1sc2nc3c(c(-c4ccco4)c2c1N)CCC3	12.6µM*	6.4%	-0.9	?	11.7
COc1cc(/C=C(\C#N)c2nc3ccccc3o2)ccc1O	5.3%	7.2%	53.1*	-100.2%	-2.6
O=C1c2cccc3c(O)ccc(c23)C(=O)N1Cc1ccco1	9.4%	3.4%	99.2*	-51.0%	-18.7
CCOc1ccc(NC(=O)c2ccc3c(c2)CCN3S(=O)(=O)CC)cc1	3.5%	4.8%	-0.7	0.6%	-12.6
CN(C)c1ccc(/C=C/c2ccncc2)cc1	?	2.0%	0.4	28.2µM*	18.5
Cc1ccc(NC(=O)N2CC=C(c3c[nH]c4ccccc34)CC2)cc1Cl	?	1.4%	3.7	?	5.2
C=C(C)Cn1c(=O)c2c(nc3n2CCCN3CCc2ccccc2)n(C)c1=O	-1.7%	0.3%	1.1	-1.0%	40.0
CCCCNc1c(-c2ccc(SC3CCCCC3)c(OC)c2)nc2ccc(C)cn12	-2.9%	25.1µM*	-1.3	-11.0%	27.3
Cn1c(=O)c2[nH]c(N=NN3CCCCC3)nc2n(C)c1=O	-1.9%	-1.5%	-0.6	5.8%	7.3
CN(C)c1ccc(/C=C/c2ccc3c4ccccc4ccc3[n+]2-c2ccccc2)cc1	7.7%	8.91µM*!	3.7	5.3%	55.0
On1onc2c3cc(-c4ccccc4)nc3ccc21	3.55µM*	11.5%	-0.4	?	58.9
C=CCN1C(=O)/C(=C2/Sc3ccc(OC)cc3N2C)SC1=Nc1cccc(O)c1	11.2µM*	?	-0.5	11.2µM*	4.7
Cc1ccc(Cl)cc1NC(=O)C(=O)NCC(c1cccnc1)N1CCc2ccccc21 (centres undefined)	-6.0%	0.2%	2.2	1.1%	5.2
COc1cc(-c2c(-c3ccc4c(c3)OCO4)noc2-c2ccsc2)cc(OC)c1OC	-0.7%	nt	-0.8	nt	nt
CCOC(=O)/C(N=Nc1c(C)n(C)n(-c2ccccc2)c1=O)=C(/O)c1ccccc1	1.2%	0.2%	-0.5	10.6%	29.3
Cc1cccc(-n2ncc(C(=O)NCc3ccco3)c2C2CCN(C(=O)OC(C)(C)C)CC2)c1	-1.0%	2.1%	0.4	1.8%	-3.9
Cc1ccccc1OCC(=O)N/N=C/c1ccc([N+](=O)[O-])o1	-10.1%	?	0.7	5.7%	8.2
COc1cc([N+](=O)[O-])ccc1NC(=O)CSc1n[nH]c(C(C)C)n1	-4.2%	0.9%	-0.6	4.0%	28.1
CCOC(=O)C1CCN(C(=O)CCNC(=O)c2cc(OC)c(OC)c(OC)c2)CC1	1.3%	-1.4%[38.3 µM]	-0.1	0.7%	1.3
CCC(C)Sc1ccc(-c2nc3ccc(C)cn3c2NCc2ccccc2)cc1OC (centres undefined)	-1.0%	15.8µM*	-0.9	-3.3%	66.8
CC(=O)NC(c1cccs1)c1cc(F)c2cccnc2c1O (centres undefined)	?	-0.9%	nt	10µM*	nt
Cc1ccc(NC(=O)c2c(C)nc3sc(C(=O)NC4CCCC4)c(N)c3c2-c2ccco2)c(C)c1	-1.7%	?	1.7	2.82µM*	16.0
O=C(Nc1ccccc1)N1CCC(c2nc(-c3ccc(S(=O)(=O)N4CCOCC4)cc3)no2)CC1	?	12.6µM*	-0.5	-1.4%	-13.1
COc1ccccc1/C=C1\Cc2ccccc2C1=O	1.4%	-0.9%	2.9	4.1%	-1.1
CC(=O)/C(N=Nc1cc(C)ccc1O)=C(\C)O	?	5.5%	1.1	25.1µM*	8.4
O=C(Nc1cccc(Cl)c1Cl)c1ccc(-c2ccccc2)cc1	-12.9%	11.2µM*	0.4	1.6%	-3.7
Cc1nc(N2CCC(C)CC2)c2c(C)c(C(=O)Nc3cccc(C(F)(F)F)c3)sc2n1	-2.7%	20.2%	2.6	-0.8%	63.4

Assay outcomes: PubChem BioAssay, National Center for Advancing Translational Sciences (NCATS)
